# High-throughput results from PubChem.
# A selection: hits, their analogues and other compounds. The true share with any hit is near 11%.
# Pf growth 96h: P. falciparum growth inhibition at 96 hours; AID 504834; P. falciparum luciferase reporter growth, 96 h; Potency, µM (highest dose often 28.7 µM), inactives show at the top dose activity change, negative = inhibition, hits mostly inhibitors; 6.9% of 320,000 active
#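 96 h incubation, 37 C, 5% CO2, of luciferase-reporter P. falciparum-infected RBCs (2% hematocrit, 0.05% parasitemia final) with test compounds; endpoint luminescence.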
# AmpC detergent: AmpC beta-lactamase inhibition with detergent present; 0.041% of 370,000 active; AmpC hydrolysis of nitrocefin, absorbance 480 nm, 0.01% Triton; AID 485294; Potency, µM (top dose mostly 114 µM), for the others: at the highest dose activity change, negative = inhibition, usual class: inhibitors; P00811;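 also: 0% = no-compound wells and -100% = no-enzyme wells; nearly all actives have a fitted effect of over 25% in size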
# Target sequence (P00811 whole entry, looked up): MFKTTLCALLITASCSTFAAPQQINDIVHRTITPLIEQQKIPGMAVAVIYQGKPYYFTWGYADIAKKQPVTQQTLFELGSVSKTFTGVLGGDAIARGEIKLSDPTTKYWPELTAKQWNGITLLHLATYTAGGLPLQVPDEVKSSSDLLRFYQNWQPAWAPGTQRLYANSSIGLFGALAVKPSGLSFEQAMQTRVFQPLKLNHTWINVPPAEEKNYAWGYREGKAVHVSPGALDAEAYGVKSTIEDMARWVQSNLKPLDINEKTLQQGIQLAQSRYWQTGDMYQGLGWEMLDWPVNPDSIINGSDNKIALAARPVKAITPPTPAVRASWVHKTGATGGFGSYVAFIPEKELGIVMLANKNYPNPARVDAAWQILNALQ
#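 AmpC (5.3 nM in the dispensed reagent) in 20 mM phosphate pH 7.0 with 0.01% (detergent screen) or 0.0001% Triton X-100 was preincubated with compounds for 15 min at room temperature. Nitrocefin was then added from an 800 uM solution, and hydrolysis was followed at 480 nm.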
# AmpC inh no detg: AmpC beta-lactamase inhibition without detergent | P00811 | AmpC nitrocefin hydrolysis, absorbance 480 nm, 0.0001% Triton | Potency, µM (doses to about 57.1 µM), inactives show top-dose activity change, negative = inhibition, actives largely listed as inhibitors | 0.52% of 330,000 active | AID 485341;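 also: plate controls were no compound for no effect and no enzyme for full effect; nearly all actives have a fitted effect of over 20% in size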
#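 20 mM phosphate pH 7.0 + 0.01% (detergent screen) or 0.0001% Triton X-100; 5.3 nM AmpC reagent; cpd preinc 15 min RT; nitrocefin (800 uM stock) to start; A480 q20 s × 4 min; Activity was normalised to no-enzyme and no-compound control wells.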
# HCV inhibitor: inhibitors of hepatitis C virus infection | Huh7.5.1 HCVcc-Cre infection, luciferase reporter, 44 h | Potency, µM (highest dose often 41.8 µM), inactives show top-dose activity change, negative = inhibition, usual class: inhibitors | 3.4% of 340,000 active
#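 Cells seeded at 1,000/well and cultured 4 h, then compounds added followed by HCVcc-Cre virus (~0.5 moi). After 44 h further culture, luciferase substrate was added, plates held 15 min at room temperature, and luminescence read for 15 sec.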
# AMA1-RON2 inh: AMA1-RON2 (P. falciparum) interaction inhibition. Potency, µM (highest dose often 58.2 µM), inactives show at the highest dose activity change, negative = inhibition, most hits filed as inhibitors. 0.2% of 360,000 active. AID 720542. AlphaScreen AMA1-biotinylated RON2 peptide binding;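 also: 0% = vehicle wells and -100% = peptide control; nearly all actives have a fitted effect of over 45% in size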
#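 AMA1 (3D7) with his tag at 25 nM final met compounds first, then biotinylated RON2 peptide at 25 nM; detection used donor plus acceptor beads, 10 µg/mL apiece, read by AlphaScreen after 30 min at room temperature.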
# Pf growth 48h: P. falciparum growth inhibition at 48 hours (one generation). P. falciparum luciferase growth in erythrocytes, 48 h. Potency, µM (titrated, usually from 28.7 µM), without a hit: top-dose activity change, negative = inhibition, actives largely listed as inhibitors. 5.9% of 310,000 active. AID 504832
#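 Luminescence readout; reporter = integrated firefly luciferase in P. falciparum. RBC culture at 2% hematocrit, 0.1% parasitemia final, 37 C/5% CO2; decreased signal taken as growth inhibition.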
# * hit, by the source's call; u = inconclusive; x = no result shown; [ ] = remark or other dose. Calls follow the shape of the dose curve; as a rule, active = well fitted curve in the direction sought with a large enough effect; inconclusive = small, poorly fitted or top-dose-only effect, or another doubt; inactive = no such curve, though single readings can be large; an effect the other way counts as inactive or inconclusive. Unless noted, % is scaled to controls: 0 for no effect and ±100 for the full control effect; potency is read from the fitted curve at half-maximal effect.
SMILES,Pf growth 96h,AmpC detergent,AmpC inh no detg,HCV inhibitor,AMA1-RON2 inh,Pf growth 48h
COc1ccc(/C=C2\C(=O)N(Cc3ccc(F)cc3)CC(=O)N2Cc2ccccc2)cc1,15µM*,-4%,19%,-24%,-7%,10µM*
CC(=O)C1=C(O)C(=O)N(c2ccccn2)C1c1ccc(Cl)cc1 (centres undefined),-17%,-12%,-17%,23%,-14%,0%
CC(C)c1ccc(NC(=O)Cn2c(=O)n(CC3CCC(C(=O)NCCc4ccccc4)CC3)c(=O)c3ccccc32)cc1 (centres undefined),x,-1%,x,x,x,x
Cc1ccc(-c2nonc2NC(=O)c2ccc(F)cc2)cc1C,x,2%,x,x,x,x
Cc1cc(N2CCN(C)CC2)nc2ccc(NC(=S)NC3CC3)cc12,u,-2%,-19%,-24%,-3%,u
COc1cc(C2NC(=O)NC(c3ccccc3)=C2C(C)=O)c(Br)c(Br)c1O (centres undefined),0.74µM*,-8%,-20%,10%,-4%,1.3µM*
Cc1occc1C(=O)N1CCN(C(c2ccccc2)c2ccccc2)CC1,-2%,-9%,111%,6%,10%,1.3µM*
CCOC(=O)c1c(C)[nH]c(C2=NNC(=Nc3cccc(Cl)c3)SC2)c1C,2.1µM*,-4%,u,u,x,2.1µM*
COc1ccc(C(=O)CNC2=NCCC2)cc1,-3%,3%,-22%,-6%,-2%,9%
Cc1ccc(-c2csc(N3CCC[C@@H]3C(=O)NCCn3c(-c4ccncc4)nc4ccccc43)n2)cc1,3.3µM*,-7%,201%,u,2%,u
Cc1ccccc1OCC(=O)NNC(=O)CCc1ccccc1,u,7%,-14%,17%,115%,0%
COc1ccc(Cl)cc1C(=O)Nc1ccccc1N1CCCCC1,u,-8%,-28%,11µM*,29%,4%[0.00184 µM]
O=C(Nc1ccc(F)cc1)Nc1ccc(NC(=O)c2ccccc2O)cc1,0%,3%,u,-75%,-18%,12µM*
Cc1ccc(-c2c[n+](CC(=O)Nc3c(C)cccc3C)c3n2CCC3)cc1,15µM*,-13%,4%,2%,7%,u
CC(Oc1ccc(F)cc1)C(=O)Nc1cc(-c2ccc(F)c(F)c2)no1 (centres undefined),x,16%,x,x,x,x
COc1ccc(-c2nc(C(=O)Nc3cccc(C(C)=O)c3)nn2-c2ccccc2Cl)cc1,x,-3%,x,x,x,x
COCc1cc(C)n(CC(=O)Nc2cccc(C(C)=O)c2)c(=O)c1C#N,x,-5%,x,x,x,x
O=C(COC(=O)c1cc(S(=O)(=O)N2CCOCC2)ccc1F)c1ccccc1,x,x,3%,4%,-5%,x
O=C(NCc1ccccn1)c1ccc(Cl)c(S(=O)(=O)N2CCCCCC2)c1,10%,0%,33%,11µM*,98%,u
CCc1cc2c(N3CCCCC3)ncnc2s1,16%,-4%,9%,11µM*,3%,-16%
CCN(C(=O)c1cnc2ccc(C)cn2c1=O)c1ccccc1,x,19%,x,x,x,x
COc1cccc(N2CCN(S(=O)(=O)c3ccc4ccccc4c3)CC2)c1,4%,0%,-20%,22µM*,-5%,12%
COCCNC(=O)COC(=O)C1=Cc2ccccc2OC1,u,5%,-2%,13µM*,-1%,6%
CCCCCn1nc(C)c(/C=N\NC(=O)c2cc(C)oc2C)c1C,-26%,0%,-5%,u,0%,13µM*
Cc1ccc(C(=O)N/C(=C\c2ccc(-c3cccc([N+](=O)[O-])c3)o2)C(=O)NCCCN2CCOCC2)cc1,u,-2%,209%,10µM*,-16%,u
SMILES,Pf growth 96h,AmpC detergent,AmpC inh no detg,HCV inhibitor,AMA1-RON2 inh,Pf growth 48h
COc1ccc2c(C)c(CC(=O)NCc3ccc(C)cc3)c(=O)oc2c1OC,x,11%,x,x,x,x
Cc1ccc2c(=O)cc(C(=O)Nc3ccc(S(=O)(=O)N4CCC(C)CC4)cc3)oc2c1C,x,-9%,x,x,x,x
Cc1cccc2cc(CN(CCN3CCCC3)C(=O)NC3CCCCC3)c(=O)[nH]c12,u,-10%,35%,-12%,-12%,4.7µM*
O=C(NCCc1nc2ccccc2n1Cc1ccccc1F)c1ccc(F)cc1,x,6%,x,x,x,x
CC(=O)C1(O)Cc2c(O)c3c(c(O)c2C(OC2CC(N)C(O)C(C)O2)C1)C(=O)c1c(O)cccc1C3=O (centres undefined),0.85µM*,x,x,x,x,1.5µM*
COc1ccc(CC(=O)Nc2c(C(=O)N3CCN(c4ccccc4F)CC3)oc3ccccc23)cc1OC,x,16%,x,x,x,x
CCOC(=O)N1CCC(N2C(=O)c3ccccc3C2Nc2cc(OC)c(OC)c(OC)c2)CC1 (centres undefined),u,u,77%,7%,-7%,u
COc1c(Cl)cc(Cl)cc1/C=C/C(=O)c1ccc(NC(=O)c2cccs2)cc1,-12%,u,u,14µM*,-8%,5.2µM*
Cc1cccc(C)c1Oc1nc(-c2ccccc2)ncc1S(=O)(=O)c1ccccc1,u,3%,-19%,-16%,3%,2.1µM*
COc1ccc(C/C(N)=N/OC(=O)c2cccc([N+](=O)[O-])c2)cc1,-4%,-2%,6%,-12%,-11%,u
CCOCCCNC(=O)C(=O)Nc1c2c(nn1-c1ccccc1)CSC2,x,1%,x,x,x,x
Cc1cccc(OCc2ccc(C(=O)N3CCOCC3)o2)c1,-2%,-3%,17%,-9%,-12%,21%
CCOC(=O)[C@@H]1[C@H]2COc3cc(OC)ccc3[C@H]2N2C(=O)N(c3cccc(Cl)c3)C(=O)[C@]12C,u,u,9%,-11%,0%,u
CCN1CCN(Cc2ccc(NC(=O)c3ccc(C)c(NC(=O)c4c[nH]c5cc(C(F)(F)F)ccc5c4=O)c3)cc2C(F)(F)F)CC1,0.52µM*,4%,85%,u,u,0.59µM*
CCS(=O)(=O)N1CCC(C(=O)NCCC(C)C)CC1,x,3%,x,x,x,x
Cc1nc2c(-c3ccc(F)cc3)c(C)nn2c(C)c1CCC(=O)Nc1ccccc1,u,-5%,35%,u,2%,u
O=C(CCc1nc(-c2cccs2)no1)Nc1cccc([N+](=O)[O-])c1,x,20%,x,x,x,x
COc1ccccc1CCNC(=O)c1cc(-c2ccccn2)nc2ccccc12,u,0%,-3%,11µM*,26%,12%
Cc1nn2c(NCCCN3CCOCC3)c3c(nc2c1-c1ccccc1)CCC3,-28%,-3%,103%,u,2%,u
COc1ccc(-c2noc(C3CCCN(C(=O)c4cccc(F)c4)C3)n2)cc1 (centres undefined),24%,u,44%,u,-3%,-1%
